# Screens as filed in PubChem.
# This is one part of a sample in which hits are shown more often than they occur.
# FECH block: inhibitors of human ferrochelatase, primary screen, biochemical, purified FECH, Ni-mesoporphyrin absorbance. Ferrochelatase, mitochondrial (Homo sapiens), P22830. Ni-mesoporphyrin absorbance 550 nm. calls only at 10 µM (by protocol). actives 3.3% (n = 20,000). AID 1671448, 2021;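 active = enzyme reaction rate more than 3 SD below the solvent-only control wells on the same plate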;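 note: lower slope than DMSO wells means FECH inhibition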
# Target sequence (P22830 whole entry, looked up): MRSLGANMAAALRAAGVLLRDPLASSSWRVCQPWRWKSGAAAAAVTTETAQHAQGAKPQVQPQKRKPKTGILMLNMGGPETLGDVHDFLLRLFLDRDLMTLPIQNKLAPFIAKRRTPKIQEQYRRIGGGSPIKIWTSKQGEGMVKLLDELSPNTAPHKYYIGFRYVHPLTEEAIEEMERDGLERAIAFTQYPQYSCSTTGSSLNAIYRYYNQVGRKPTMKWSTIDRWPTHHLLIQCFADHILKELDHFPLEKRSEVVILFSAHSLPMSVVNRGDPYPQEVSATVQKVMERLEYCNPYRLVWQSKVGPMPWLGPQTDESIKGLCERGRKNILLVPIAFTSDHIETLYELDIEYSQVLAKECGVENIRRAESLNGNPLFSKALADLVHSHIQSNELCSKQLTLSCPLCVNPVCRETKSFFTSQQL
# Starred values were filed as active, the others as inactive; i = inactive; + = active, no number.
SMILES,FECH block
Cc1ccc(Nc2nc(N3CCCC3)nc3c2cnn3-c2ccccc2)cc1,i
CCc1ccc2c(c1)-c1ccccc1S(=O)(=O)N2CC(=O)NCCSC1CCCCC1,i
CCCc1c(C)nc2ncnn2c1Sc1ccc(NC(=O)c2ccc(OC)c(OC)c2)cc1,+
O=C(NC1CCCCC1)c1nc[nH]c1C(=O)NC1CCCC1,i
O=c1cc(CNc2ccccc2F)nc2nc(NCc3ccccc3)[nH]n12,i
Cc1cccc(C)c1NC(=O)CN1CCN(Cc2ccccc2Cl)S1(=O)=O,i
Cc1cccc(CN2CCCN(CC(=O)Nc3ccccc3F)S2(=O)=O)c1,+
Cc1cc(C)n2nc(CN(C(=O)Cc3ccccc3)c3ccc(F)cc3)nc2n1,i
CCCCC(=O)Nc1cccc(C(=O)N(C)Cc2ccncn2)c1,i
CCc1cc(Sc2ccccc2NC(=O)c2cccc(C)c2)n2ncnc2n1,i
CC(C)c1nc(CN(C)C(=O)c2ccc(-n3cnnn3)cc2)cs1,i
Cn1ccn2ncc(C(=O)NCCc3ccccn3)c12,+
CCOc1ccccc1CN1C(=O)c2cc3ccsc3n2CC1(C)C(=O)NCCOC (stereo unspecified),i
CC(C)c1cccc(-c2cccc3c2OC(CN)C3)n1 (stereo unspecified),i
Cc1cccc(CN2CCCN(CC(=O)NC3CCCC3)S2(=O)=O)c1,i
COc1ccccc1N1CCN(C(=O)CSCc2nc(-c3ccc(Cl)cc3)no2)CC1,i
NS(=O)(=O)c1ccc(CCNC(=O)CN2CCSc3ccccc32)cc1,i
COc1cccc(-c2cc(N3CCN(S(=O)(=O)c4cc(Cl)ccc4OC)CC3)ncn2)c1,i
Cc1ccc(C2=CC(c3ccc(Cl)cc3)n3nc(NC(=O)c4ccc(F)cc4)nc3N2)cc1 (stereo unspecified),+
O=C(NC1CC1)c1nc[nH]c1C(=O)NC1CCCCNC1=O (stereo unspecified),+
CNC(=O)CC(C)N(C)Cc1ccc2[nH]ccc2c1 (stereo unspecified),i
COc1ccc(-c2nc(Cn3c(=O)c4cnc(-c5ccc(C)cc5)nc4n(C)c3=O)c(C)o2)c(OC)c1,i
COc1ccc(CNc2nc3nc(CNc4cccc(OC)c4)cc(=O)n3[nH]2)cc1,i
O=C(C1CCCN(c2ncnc3c2nc2n3CCCCC2)C1)N1CCN(C2CCCCC2)CC1 (stereo unspecified),i
O=C(CCN1CCN(c2nsc3ccccc23)CC1)Nc1cccnc1,i
SMILES,FECH block
Cc1ccc(C2=CC(c3ccc(Cl)cc3)n3nc(NC(=O)c4cccc(Cl)c4)nc3N2)cc1 (stereo unspecified),i
Cc1ccc(C(=O)Nc2nc3n(n2)C(c2ccccc2)C=C(c2ccccc2)N3)cc1 (stereo unspecified),i
CCOC(=O)CCc1c(C)nc2nc(CNc3cccc(C)c3)[nH]n2c1=O,+
Cc1cccc(C(=O)Nc2nc3n(n2)C(c2ccc(Cl)cc2)C=C(c2ccccc2)N3)c1 (stereo unspecified),+
Cc1nc(-c2cccc(NC(=O)Nc3ccc(S(N)(=O)=O)cc3)c2)no1,i
Cc1ccccc1SCC(=O)N1CCC2(CC1)c1ccccc1[C@@H](N)[C@@H]2O,i
Cc1cccc2nc(C(=O)N3CCC4(CC3)c3ccccc3[C@@H](N)[C@@H]4O)cn12,i
COc1ccc(OC)c(Nc2nc(NCc3ccccc3)nc3c2cnn3-c2ccccc2)c1,i
O=C(NCCc1ccccc1)N1CCCCC1CCn1ccnc1 (stereo unspecified),i
Cc1cc(N2CCCN(C(=O)CSc3ncccn3)CC2)ccn1,i
CCCNC(=O)c1[nH]cnc1C(=O)NC1CCCC1,i
CC1CCCCN1S(=O)(=O)c1ccc2c(c1)CCN2C(=O)CCC(=O)N1CCOCC1 (stereo unspecified),i
CCc1ccc2c(c1)-c1ccccc1S(=O)(=O)N2CC(=O)Nc1ccc(F)cc1,+
CC(=O)c1ccc(S(=O)(=O)NCc2nc3cccnc3n2CC(C)C)cc1,i
COc1cccc(C(=O)N(Cc2nc3nc(C)cc(C)n3n2)c2cccc(C)c2)c1,i
COc1ccc(Cl)cc1NCc1cc(=O)n2[nH]c(-c3ccc(C(C)(C)C)cc3)nc2n1,+
COc1ccc(OC)c(S(=O)(=O)NCCn2c(-c3ccc(C)cc3)nc3cccnc32)c1,i
COC(=O)[C@H]1C[C@@H](O)CCN1C(=O)c1cccc(OC)c1,i
CCn1c(=O)n(Cc2ccccc2Cl)c(=O)c2cnc(-c3ccc(OC)cc3)nc21,i
COCCNC(=O)C1(C)Cn2c(cc3ccsc32)C(=O)N1Cc1ccccc1 (stereo unspecified),i
CCCC1C=CCN1c1ncnc2sc3c(c12)CCNC3 (stereo unspecified),+
Cc1cccc(NC(=O)CN2CCN(Cc3ccc(F)cc3Cl)S2(=O)=O)c1,+
NCC1Cc2cc(-c3ccc4ccccc4n3)cc(Cl)c2O1 (stereo unspecified),i
O=C(CN1CCN(Cc2ccccc2F)S1(=O)=O)Nc1ccccc1F,i
O=c1c(Nc2ccccc2F)c(-c2ccc3c(c2)CCCC3)c1=O,+
SMILES,FECH block
O=C(CN1CCN(Cc2ccccc2)S1(=O)=O)Nc1cccc(Cl)c1,i
CCc1ccc(NC(=O)CN2CCN(Cc3ccc(F)cc3Cl)S2(=O)=O)cc1,i
CCCc1cc(=O)n2[nH]c(CNc3ccc(CC)cc3)nc2n1,i
Cc1noc(C)c1CCNC(=O)c1ccc(CN2C(=O)CCn3nccc32)cc1,i
O=C(NCCc1c[nH]c2ccccc12)c1nc[nH]c1C(=O)NCc1ccccn1,i
Cc1ccc(Cl)cc1NC(=O)CN1CCCN(Cc2ccccc2)S1(=O)=O,i
CCC(=O)Nc1ccccc1-c1nnc(SCC(=O)Nc2cccc(Cl)c2Cl)[nH]c1=O,i
COc1ccccc1CN(C(=O)c1ccc(C)c(N2CCNC2=O)c1)C1CC1,i
Cc1cc(N(C)C)nc(Nc2ccc(NC(=O)C3CCCCC3)cc2)n1,i
CCc1c(C)nc2ncnn2c1Sc1ccc(NS(=O)(=O)c2c(C)noc2C)cc1,i
CN1CCCC(CCNC(=O)CCN2CCCCO2)C1 (stereo unspecified),i
CCOc1ccc(NS(=O)(=O)c2cc(C(=O)N3CCCC3)cs2)cc1,i
Cc1ccc(Cn2c(CNS(=O)(=O)c3ccc(C)cc3)nc3cccnc32)cc1,i
Cc1ccc(S(=O)(=O)NCCn2c(C(F)(F)F)nc3cccnc32)c(C)c1,+
COc1ccccc1NC(=O)CN1CCCN(Cc2cccc(F)c2)S1(=O)=O,i
CCn1c(CNS(=O)(=O)c2ccc(C)cc2C)nc2cccnc21,i
COc1cc(NC(=O)N2CCN(c3cc(-c4cccc(OC)c4)ncn3)CC2)cc(OC)c1,i
O=C(c1cn[nH]n1)N1CCN(Cc2ccc3c(c2)OCO3)CC1,i
O=c1c2c(nc3nc(CNc4ccc(Br)cc4)[nH]n13)CCC2,+
c1cncc(CN(Cc2ccc3c(c2)CCO3)Cc2ccc3c(c2)OCO3)c1,i
Cc1ccccc1NC(=O)N1CCC(n2cnc3cccnc32)CC1,i
Cc1cccc(C(C(=O)N(Cc2cncs2)C2CC2)N(C)C)c1 (stereo unspecified),i
CCCNc1nc(Nc2cc(C)cc(C)c2)c2cnn(-c3ccccc3)c2n1,i
Cc1ccc(S(=O)(=O)NCc2nc3cccnc3n2CC(C)C)cc1C,+
O=C(NCc1ccc2nonc2c1)c1ccccc1-c1ncc[nH]1,i
Cc1nc(Cn2cnc(-c3ccccc3)c2-c2cccc(C(C)N(C)C)c2)n[nH]1 (stereo unspecified),i
